# Data: article PMC4336329 (PLoS ONE, 2015)
# About 14,000 (4.5%) of roughly 310,000 compounds showed an effect of 50% or more. Effects have a minus sign here. Only a selection was taken, and strong results are over-represented in it overall.
# Molecular target: human ether-à-go-go-related gene (hERG) potassium channel (human, UniProt Q12809)
# Experiment: primary screen, population patch clamp on CHO cells stably expressing hERG; higher = less effect of the substance
# 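Also: peak tail current of the secondary pulse compared with the same well before compound.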
# Chain of human ether-à-go-go-related gene (hERG) potassium channel (Q12809 whole entry, looked up): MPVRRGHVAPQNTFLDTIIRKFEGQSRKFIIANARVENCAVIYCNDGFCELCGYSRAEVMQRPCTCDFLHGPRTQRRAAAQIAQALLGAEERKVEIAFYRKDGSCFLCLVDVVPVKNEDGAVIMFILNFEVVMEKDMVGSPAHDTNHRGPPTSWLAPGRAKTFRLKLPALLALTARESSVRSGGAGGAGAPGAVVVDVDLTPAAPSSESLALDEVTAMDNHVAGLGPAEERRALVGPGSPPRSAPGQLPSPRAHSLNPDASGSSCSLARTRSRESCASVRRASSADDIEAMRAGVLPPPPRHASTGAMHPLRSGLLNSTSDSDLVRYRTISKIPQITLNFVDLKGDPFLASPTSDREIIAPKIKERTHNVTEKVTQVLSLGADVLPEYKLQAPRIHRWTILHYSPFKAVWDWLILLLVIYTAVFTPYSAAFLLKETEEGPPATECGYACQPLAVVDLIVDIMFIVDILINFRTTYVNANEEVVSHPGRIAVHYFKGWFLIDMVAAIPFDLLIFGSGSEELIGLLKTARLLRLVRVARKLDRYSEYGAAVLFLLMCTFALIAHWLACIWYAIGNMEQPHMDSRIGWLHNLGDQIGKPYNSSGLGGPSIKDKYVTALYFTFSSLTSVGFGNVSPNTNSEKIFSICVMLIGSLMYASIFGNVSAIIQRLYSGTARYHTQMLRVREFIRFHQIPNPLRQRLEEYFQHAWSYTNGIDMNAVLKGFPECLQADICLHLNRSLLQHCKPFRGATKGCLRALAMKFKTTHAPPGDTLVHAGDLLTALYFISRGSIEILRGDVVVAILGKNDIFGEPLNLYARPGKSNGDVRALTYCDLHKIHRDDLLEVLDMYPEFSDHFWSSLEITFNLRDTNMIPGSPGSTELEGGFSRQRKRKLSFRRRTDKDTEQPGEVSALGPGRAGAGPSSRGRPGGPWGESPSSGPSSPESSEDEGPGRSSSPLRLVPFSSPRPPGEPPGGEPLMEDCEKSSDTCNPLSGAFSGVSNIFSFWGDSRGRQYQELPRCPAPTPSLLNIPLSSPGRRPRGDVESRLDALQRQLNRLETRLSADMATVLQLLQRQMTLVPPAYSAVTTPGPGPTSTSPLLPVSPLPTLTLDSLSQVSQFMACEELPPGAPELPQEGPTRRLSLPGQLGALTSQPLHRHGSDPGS
row,SMILES,"hERG current change (%, negative = inhibition) at 10uM"
1,C[C@@H](NCCc1ccc(O)cc1)[C@@H](O)c1ccc(O)cc1.Cl,-11.5%
2,OC(COC(c1ccccc1)c1ccccc1)CN1CCN(c2cccc(Cl)c2)CC1 (centres unmarked),6.16%
3,CCc1ccc(-c2nnn(Cc3nc4ccccc4s3)n2)cc1,-10.3%
4,CC1(C)Cc2cccc(OCC(=O)NCc3cccs3)c2O1,-0.101%
5,CCCCN1C2=NC(c3ccccc3)CN2c2ccccc21.Cl (centres unmarked),-69%
6,O=C(CSCc1ccc(Cl)cc1)Nc1nccs1,6.08%
7,Fc1ccc(C(c2nnnn2Cc2cccs2)N2CCN(c3ccccc3)CC2)cc1 (centres unmarked),-21.3%
8,Cc1cc(N2CCN(C(=O)/C=C/C(=O)O)CC2)c2ccccc2n1,32.4%
9,Cl.O=C(NCCN1CCCC1)c1cccc(Cl)c1,-51.6%
10,CN(C)CCN(C(=O)C1=COCCO1)c1nc2ccc(Cl)cc2s1.Cl,-73.1%
11,COC(=O)C1=NN(c2ccc(C)cc2)C2(S1)SC(C(C)=O)=C(C)N2c1ccccc1 (centres unmarked),-10%
12,COc1cc(SC)ccc1C(=O)N1CCN(S(=O)(=O)/C=C/c2ccccc2)CC1,-56.5%
13,COc1ccc(N2C(=O)C3CCCN3C2c2ccccc2)cc1Cl (centres unmarked),7.28%
14,CCCCCCOc1ccc(N2C(=O)CC(N3CCN(CCN=CC4C(=O)CC(C)(C)CC4=O)CC3)C2=O)cc1 (centres unmarked),-32.5%
15,CCOC(=O)C1CCCN(Cc2nc(Cc3ccccc3Cl)no2)C1 (centres unmarked),-14.1%
16,O=C(NCc1n[nH]c(=O)c2ccccc12)C1CC(=O)N(c2ccc(Cl)cc2)C1 (centres unmarked),-70.7%
17,Cc1cccc(C(=O)NC(=S)N2CCN(c3ccc([N+](=O)[O-])cc3)CC2)c1,-2.77%
18,O=C(Nc1ccnn1C1CCN(Cc2ccn[nH]2)CC1)c1ccccc1,-18.2%
19,CCc1cccc(C)c1NC(=S)NCC(c1cccnc1)N1CCOCC1 (centres unmarked),-14.3%
20,COc1ccc2cc(C(=O)C3CCCN(Cc4cnc(N5CCOCC5)s4)C3)ccc2c1 (centres unmarked),14.6%
21,Cc1ccc(-c2nc(CN3CCCCC3c3cccc(F)c3)c(C)o2)o1 (centres unmarked),44.7%
22,COc1cc(NC(=O)NCC2CCN(Cc3ccccc3F)CC2)cc(OC)c1,-14.9%
23,CCc1ccc(C(=O)NC(=S)NCc2cccnc2)cc1,-40.7%
24,CNC(C)C(=O)NC(C(=O)N1CCCC1C(=O)NNc1ccccc1)C(C)C.O=CO (centres unmarked),5.01%
25,N#Cc1ccc(S(=O)(=O)N2CCCN(c3ccc(C(F)(F)F)cn3)CC2)cc1,-73.9%
26,Cc1ccc(S(=O)(=O)N2CCN(C(=O)c3ccc(N4CCCC4)c([N+](=O)[O-])c3)CC2)cc1,-18.1%
27,Cc1c(C(=O)N2CCC(N3CCSCC3)CC2)oc2c(F)cccc12,-34.9%
28,Cc1nn(Cc2cccc(C(=O)Nc3ccn(Cc4ccccc4F)n3)c2)c(C)c1[N+](=O)[O-],6.24%
29,CCCCN(C)CCN1C(=O)C2C(C(=O)Nc3ccc(OC)cc3)C3C=CC2(O3)C1C(=O)NC1CCCCC1 (centres unmarked),-8.93%
